# Measurements: PubChem BioAssay (NCATS)
# Inconclusive results are not listed. Where a call stands in place of a potency, no number is given. More than one record can exist for a structure, and the calls need not agree. Activity calls are given as the source filed them. Unless noted, calls come from the whole dose curve; as a rule, active = well fitted curve in the direction sought with a large enough effect; inconclusive = small, poorly fitted or top-dose-only effect, or another doubt; inactive = no such curve, though single readings can be large; an effect the other way counts as inactive or inconclusive.
# Tests used:
# [1] = qHTS for Inhibitors of Plasmodium falciparum (DD2) proliferation (AID 504314);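 note: parasite DNA measured by SYBR Green fluorescence after red cell lysis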
# Outline: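 Fluorescence read-out (ex 485/em 535 nm) of SYBR Green-stained parasite DNA quantifies intraerythrocytic growth. Cultures at 0.3% parasitemia and 2.5% hematocrit were treated for 72 h; data normalized to DMSO and 0.29 uM artemisinin wells.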
# [2] = qHTS for Inhibitors of Plasmodium falciparum (GB4) proliferation (AID 504315); note: nearly all actives have a fitted effect of over 50% in size
# Outline: (§1)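 Erythrocytes infected with P. falciparum line (0.3% parasitemia, 2.5% hematocrit final) incubated with compounds 72 h at 37 °C, 5% CO2; SYBR Green lysis buffer added, fluorescence read next day. Normalized to 0.29 uM artemisinin and DMSO.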
# [3] = qHTS for Inhibitors of Plasmodium falciparum (7G8) proliferation (AID 504316); note: nearly all actives have a fitted effect of over 65% in size; note: potency is the fitted concentration of half-maximal effect
# Outline: as §1
# [4] = qHTS for Inhibitors of Plasmodium falciparum (HB3) proliferation (AID 504318); note: nearly all actives have a fitted effect of over 60% in size
# Outline: as §1
# [5] = molecular target: Glucocorticoid receptor (Homo sapiens) (UniProt P04150); test: GR-GFP Redistribution (AID 450;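 active = compounds whose dose series gives a full or clear partial fitted curve of increased nuclear translocation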; note: potency is the fitted concentration of half-maximal effect); conditions: U2OS GR-GFP nuclear translocation, laser cytometry, 2 h
# Glucocorticoid receptor (Homo sapiens), sequence (P04150 whole entry, looked up, the tested form may be a part): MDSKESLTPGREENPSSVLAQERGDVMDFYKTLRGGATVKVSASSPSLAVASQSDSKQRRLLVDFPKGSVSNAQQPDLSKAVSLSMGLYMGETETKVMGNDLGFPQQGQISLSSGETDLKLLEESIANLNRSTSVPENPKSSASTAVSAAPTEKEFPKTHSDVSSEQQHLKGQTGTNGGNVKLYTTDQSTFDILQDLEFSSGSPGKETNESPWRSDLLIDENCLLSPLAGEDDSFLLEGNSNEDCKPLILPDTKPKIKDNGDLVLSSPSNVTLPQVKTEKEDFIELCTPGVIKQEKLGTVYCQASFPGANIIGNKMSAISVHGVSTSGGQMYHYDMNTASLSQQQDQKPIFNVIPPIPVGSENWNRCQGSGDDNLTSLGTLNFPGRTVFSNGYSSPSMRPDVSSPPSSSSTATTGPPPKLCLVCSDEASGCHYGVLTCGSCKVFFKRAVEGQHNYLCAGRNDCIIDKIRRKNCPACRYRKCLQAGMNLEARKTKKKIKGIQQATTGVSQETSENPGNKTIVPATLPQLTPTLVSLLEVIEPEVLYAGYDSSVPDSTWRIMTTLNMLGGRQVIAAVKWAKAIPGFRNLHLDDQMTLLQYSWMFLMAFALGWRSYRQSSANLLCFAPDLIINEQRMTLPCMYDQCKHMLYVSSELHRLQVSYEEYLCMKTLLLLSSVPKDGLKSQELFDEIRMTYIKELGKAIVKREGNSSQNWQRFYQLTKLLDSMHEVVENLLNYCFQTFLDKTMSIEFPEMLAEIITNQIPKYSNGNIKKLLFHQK
# [6] = molecular target: Glucocorticoid receptor (Homo sapiens) (UniProt P04150); test: GR-EFC Redistribution (AID 451; calls by dose curve; note: potency is the fitted concentration of half-maximal effect); conditions: CHO-K1 GR-EFC translocation, beta-gal luminescence, 2 h
# Outline: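 CHO-K1 cells stably expressing nuclear-localized β-gal enzyme acceptor and GR fused C-terminally to the enzyme donor fragment; ligand-driven nuclear translocation restores β-gal by complementation. Compounds titrated up to 46 uM final, 2 h at 37 °C; luminescence read.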
# [7] = molecular target: Ubiquitin carboxyl-terminal hydrolase 1 (Homo sapiens) (UniProt O94782); test: Inhibitors of USP1/UAF1: Pilot qHTS (AID 504865); note: potency is the fitted concentration of half-maximal effect; nearly all actives have a fitted effect of over 35% in size
# Ubiquitin carboxyl-terminal hydrolase 1 (Homo sapiens), sequence (O94782 whole entry, looked up): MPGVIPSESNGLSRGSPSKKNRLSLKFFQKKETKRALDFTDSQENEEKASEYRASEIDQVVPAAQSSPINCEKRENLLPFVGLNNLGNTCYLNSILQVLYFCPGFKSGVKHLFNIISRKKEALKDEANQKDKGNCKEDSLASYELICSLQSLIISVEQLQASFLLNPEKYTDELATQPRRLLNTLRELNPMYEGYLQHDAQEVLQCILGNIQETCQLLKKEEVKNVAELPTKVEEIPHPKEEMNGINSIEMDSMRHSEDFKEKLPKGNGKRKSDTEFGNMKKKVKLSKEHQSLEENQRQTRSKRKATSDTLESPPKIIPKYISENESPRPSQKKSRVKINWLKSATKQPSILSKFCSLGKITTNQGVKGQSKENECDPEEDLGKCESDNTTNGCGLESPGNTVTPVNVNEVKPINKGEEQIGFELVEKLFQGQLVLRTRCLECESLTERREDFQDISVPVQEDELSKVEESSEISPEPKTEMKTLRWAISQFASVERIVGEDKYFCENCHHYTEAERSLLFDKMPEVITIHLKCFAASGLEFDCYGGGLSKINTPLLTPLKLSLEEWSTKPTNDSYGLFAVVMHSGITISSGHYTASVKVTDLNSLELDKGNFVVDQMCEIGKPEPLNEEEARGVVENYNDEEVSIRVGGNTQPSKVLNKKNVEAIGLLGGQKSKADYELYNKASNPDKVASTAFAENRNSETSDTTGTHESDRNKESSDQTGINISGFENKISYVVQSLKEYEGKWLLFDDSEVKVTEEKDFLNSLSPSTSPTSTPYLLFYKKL
# Outline: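 USP1/UAF1 complex at 1 nM preincubated 15 min at room temperature with compound, then Ub-Rho substrate added at 150 nM final. Fluorescence (480/540 nm) read kinetically in 50 mM HEPES pH 7.8, 0.5 mM EDTA, 1 mM TCEP, 0.1 mg/ml BSA, 0.01% Tween-20.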
# [8] = molecular target: DNA dC->dU-editing enzyme APOBEC-3G (Homo sapiens) (UniProt Q9HC16); test: qHTS for inhibitors of Vif-A3G interactions: Validation (AID 588379)
# DNA dC->dU-editing enzyme APOBEC-3G (Homo sapiens), sequence (Q9HC16 whole entry, looked up): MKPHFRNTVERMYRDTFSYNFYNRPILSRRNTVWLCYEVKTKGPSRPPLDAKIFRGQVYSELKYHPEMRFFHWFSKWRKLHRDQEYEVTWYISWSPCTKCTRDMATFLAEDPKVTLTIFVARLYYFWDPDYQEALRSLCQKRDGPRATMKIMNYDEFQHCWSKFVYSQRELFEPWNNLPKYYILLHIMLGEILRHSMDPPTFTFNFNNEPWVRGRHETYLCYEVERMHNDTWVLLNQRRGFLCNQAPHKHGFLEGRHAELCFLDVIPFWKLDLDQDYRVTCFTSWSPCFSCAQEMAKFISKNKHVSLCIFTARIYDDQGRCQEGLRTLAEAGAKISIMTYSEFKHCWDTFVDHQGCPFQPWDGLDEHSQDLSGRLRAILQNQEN
# Outline: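 HeLa cells stably expressing Vif and A3G-eYFP, 700 cells/well, incubated overnight at 37 deg C, then exposed to compound overnight at 37 deg C. Inhibition of Vif-mediated degradation read as increased yellow fluorescence (Ex 488/Em 500-530) by laser-scanning cytometry.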
structure (smiles),measurement,setting,value
CC1(OC(=O)C2CCCC2)C(=O)C=C2C=C(c3ccsc3)N(C(CO)CO)C=C2C1=O (centres undefined),Potency,[1],inactive
same,Potency,[2],inactive
same,Potency,[3],inactive
same,Potency,[4],inactive
COC(=O)c1ccc(CN2C(=O)[C@]3(OCCC=C[C@@H]3C)c3c(Br)cccc32)cc1,Potency,[1],inactive
same,Potency,[2],inactive
same,Potency,[3],inactive
same,Potency,[4],inactive
OC[C@H]1O[C@H](C#Cc2ccccc2)C=C[C@H]1O,Potency,[1],inactive
same,Potency,[2],inactive
same,Potency,[3],inactive
same,Potency,[4],inactive
COCC=CC1=CC2=CC(=O)C(C)(OC(=O)c3cnc4ccccc4n3)C(=O)C2=CN1CCCCO (centres undefined),Potency,[1],inactive
same,Potency,[2],inactive
same,Potency,[3],inactive
same,Potency,[4],inactive
CCCCCC1=CC2=C(C(=O)OC)C(c3ccccc3)NC(=O)N2CC1 (centres undefined),Potency,[1],inactive
same,Potency,[2],inactive
same,Potency,[3],inactive
COc1ccc2c(c1)O[C@H](c1ccc3c(c1)OCO3)[C@@H](OC(=O)Nc1ccc(C)c(Br)c1)C2=O,Potency,[1],inactive
same,Potency,[2],inactive
same,Potency,[3],inactive
same,Potency,[4],inactive
CCCCC1=CC2=C(c3ccco3)C(=O)C(C)(OC(=O)c3ccc(OC)cc3)C(=O)C2=CN1Cc1ccco1 (centres undefined),Potency,[1],inactive
same,Potency,[2],inactive
same,Potency,[3],inactive
same,Potency,[4],inactive
c1ccc(CCc2nc(-c3ccccc3)oc2Nc2ccc3ccccc3c2)cc1,Potency,[1],inactive
same,Potency,[2],inactive
same,Potency,[3],inactive
same,Potency,[4],inactive
COc1ccc([C@]23Cc4cc(C#N)ccc4[C@H](O2)c2c(c4ccc(OC)cc4oc2=O)O3)cc1,Potency,[1],inactive
same,Potency,[2],inactive
same,Potency,[3],1.69 µM (active) and inactive
same,Potency,[4],inactive
CCN1C(=O)N[C@@H](c2ccccc2)[C@H](C(=O)OC)[C@H]1C,Potency,[1],inactive
same,Potency,[2],inactive
same,Potency,[3],inactive
same,Potency,[4],inactive
COC(=O)C1=C(C)N(CC2CC2)C(=NCCc2cccnc2)NC1c1ccccc1 (centres undefined),Potency,[1],inactive
same,Potency,[2],inactive
same,Potency,[3],inactive
COc1cccc(CO[C@H]2C=C[C@@H](c3ccccc3)O[C@H]2CO)c1,Potency,[1],inactive
same,Potency,[2],inactive
same,Potency,[3],inactive
same,Potency,[4],inactive
CCCCCCCC/C=C\CCCCCCCC(=O)N[C@@H](CO)Cc1ccc(O)cc1,Potency,[5],> 46 µM (inactive)
same,Potency,[6],> 46 µM (inactive)
same,Potency,[7],22.4 µM (active)
same,Potency,[8],inactive
O=C1N[C@H](Cc2ccccc2)C(=O)N1Cc1cccc2ccccc12,Potency,[1],inactive
same,Potency,[2],inactive
same,Potency,[3],inactive
same,Potency,[4],inactive
COc1cccc([C@H](O)Cn2cc(-c3ccc(CON=C(C)C)cc3)nn2)c1,Potency,[1],inactive
same,Potency,[2],inactive
same,Potency,[3],inactive
same,Potency,[4],inactive
COc1ccc(COC(=O)NN=C2C[C@@H](O)[C@@H](O)[C@@H]3[C@H]4C(=O)N(c5ccc(F)cc5F)C(=O)[C@@H]4CC[C@H]23)cc1,Potency,[1],inactive
same,Potency,[2],inactive
same,Potency,[3],inactive
same,Potency,[4],inactive
COc1cccc(NC(=O)/C=C\c2ccc(Cl)cc2)c1,Potency,[5],> 46 µM (inactive)
same,Potency,[6],> 46 µM (inactive)
same,Potency,[8],inactive
O=C(Oc1ccccc1)[C@H]1O[C@H]1c1ccccc1,Potency,[1],inactive
same,Potency,[2],inactive
same,Potency,[3],inactive
same,Potency,[4],inactive
